# Values joined by “and” are separate entries in the source; they are usually repeats but may differ in a detail not shown here. Equal values may be shown once. Inconclusive results are not listed. More than one record can exist for a structure, and the calls need not agree. Values without a mark were called inactive. Calls come from the whole dose curve; as a rule, active = well fitted inhibition curve with a large enough effect; inconclusive = small, poorly fitted or top-dose-only effect; inactive = flat fitted curve, though single readings scatter. Where a SMILES comes first, the peptide text is derived from it. Bridges are numbered along the chain shown (N, C = ends). [ ]: non-standard residue; d: D form. The star is where a group is joined. X2 = CC[C@H](C)CCCCC(=O)*; Dab = NCC[C@H](N)C(=O)O
# Test: Drug repurposing screens with cells derived from glioblastoma tumor samples (AID 1345199); note: nearly all actives have a fitted effect of over 40% in size
# Conditions: GBM patient neurospheres viability, ATP luminescence, 48 h; at 45.9 µM (top of the series); tumour line B
# Outline: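 Four patient lines of CD133+ GBM neurospheres were screened at several concentrations; hits were retested in those lines plus three slower-growing GBM lines, using 48-hour treatment and ATP-based viability.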
# % is set by controls: 0 for no effect and ±100 for the full control effect.
row,SMILES,"activity, negative = cell killing"
1,CCCCCCCCCCCCCCCC(=O)OC/C=C(C)/C=C/C=C(C)/C=C/C1=C(C)CCCC1(C)C,-7.71%
2,CN1CC(O)c2cc(N=NC(N)=O)c(O)cc21 (configuration not stated),-10.8%
3,CCN(CC)CCOC(=O)c1ccc(N)cc1Cl,-9.89%
4,O=S(O)CO,4.97%
5,COCC1=C(C(=O)OC(C)OC(=O)OC(C)C)N2C(=O)[C@@H](NC(=O)/C(=N\OC)c3csc(N)n3)[C@H]2SC1 (some centres not stated),-23.6% and -15.3%
6,CCOC(=O)Cc1cccc(-c2cc(CCCCCCc3ccc(O[C@H]4O[C@H](COC(C)=O)[C@@H](OC(C)=O)[C@H](OC(C)=O)[C@@H]4OC(C)=O)c(-c4cccc(CC(=O)OCC)c4)c3)ccc2O[C@H]2O[C@H](COC(C)=O)[C@@H](OC(C)=O)[C@H](OC(C)=O)[C@@H]2OC(C)=O)c1,-6.7%
7,Nc1ncnc(Nc2ccc(Cl)cc2)n1,-4.5%
8,CCCN(CC)C(CC)C(=O)Nc1c(C)cccc1C (configuration not stated),-5.49%
9,C/C(=C(\CCOC(=O)c1ccccc1)SS/C(CCOC(=O)c1ccccc1)=C(/C)N(C=O)Cc1cnc(C)nc1N)N(C=O)Cc1cnc(C)nc1N,-18%
10,CC(=O)O[C@H]1CC[C@@]2(C)C(=CC[C@@H]3[C@@H]2CC[C@]2(C)C(c4cccnc4)=CC[C@@H]32)C1,-19.3%
11,O=C(Cn1cnnn1)N[C@@H]1C(=O)N2C(C(=O)O)=C(CSc3nncs3)CS[C@H]12,-3.62% and -9.64%
12,C=C1CC2C3CCC4=CC(=O)C=C[C@]4(C)[C@@]3(F)[C@@H](O)C[C@]2(C)[C@@]1(O)C(=O)COC(C)=O (some centres not stated),-0.0683%
13,O=C1O[C@H]2[C@H](O)[C@@H]1OC(O)[C@H]2O (some centres not stated),-7.22%
14,CCCCCCCCCCCCCCCCCC(=O)[O][Al],-8.38%
15,CCC(=O)O,6.59%
16,COc1cc2c(c(OC)c1OC)-c1c(cc3c(c1OC)OCO3)C[C@@H](C)[C@](C)(O)C2,-5.29% and -6.75%
17,CC(=O)[C@@]1(O)CC[C@H]2[C@@H]3C=C(Cl)C4=CC(=O)CC[C@]4(C)[C@H]3CC[C@@]21C,-7.69%
18,C[C@H]1C[C@@H]2[C@H]([C@@H](O)C[C@@]3(C)[C@H]2CC[C@]3(O)C(=O)COC(=O)CCC(=O)O)[C@@]2(C)C=CC(=O)C=C12,-16.2%
19,CCC(=O)Oc1ccc2c(c1)CC[C@@H]1[C@@H]2CC[C@]2(C)[C@@H](OC(=O)CC)CC[C@@H]12,-0.785%

row,SMILES,"activity, negative = cell killing"
1,CC(=O)OCC(=O)[C@@]1(O)[C@H](C)C[C@H]2[C@@H]3C[C@H](F)C4=CC(=O)C=C[C@]4(C)[C@H]3[C@@H](O)C[C@@]21C,1.71%
2,CCCCC(=O)O,-3.62% and -8.26%
3,CN=C(NC)NCc1ccccc1,-3.78%
4,Cc1cc(Nc2ccccc2C(=O)O)ccc1Cl,-5.77%
5,C/C=C(/CC[C@@H](C)[C@H]1CC[C@H]2C3=CC[C@H]4[C@H](C)[C@@H](O)CC[C@]4(C)[C@H]3CC[C@]12C)C(C)C,-6.71%
6,CS(=O)(=O)Nc1cc2occ(NC=O)c(=O)c2cc1Oc1ccccc1,-8.06%
7,OCC(O)COc1ccc(Cl)cc1 (configuration not stated),-4.12%
8,O=C1O[C@@H]2[C@@H](O)[C@H](O)O[C@@H]2[C@H]1O,-11.2%
9,CC(C)(S)C(=O)N[C@@H](CS)C(=O)O,-12.3% and -6.78%
10,CC(=O)O[C@H]1C[C@@H]2CC[C@@H]3[C@H](CC[C@@]4(C)[C@H]3C[C@H](N3CC[N+](C)(C)CC3)[C@@H]4OC(C)=O)[C@@]2(C)C[C@@H]1N1CC[N+](C)(C)CC1,-3.42%
11,O=C[C@H](O)[C@@H](O)[C@H](O)[C@H](O)CO,-4.49%
12,NCCC[C@H](N)C(=O)O,-11.7%
13,NCCCC[C@H](NC(=O)[C@@H]1CCCN1C(=O)[C@@H]1CSSC[C@H](N)C(=O)N[C@@H](Cc2ccccc2)C(=O)N[C@@H](Cc2ccccc2)C(=O)N[C@@H](CCC(N)=O)C(=O)N[C@@H](CC(N)=O)C(=O)N1)C(=O)NCC(N)=O,-4.48%
14,CC[C@H](C)CCCCC(=O)N[C@@H](CCN)C(=O)N[C@H](C(=O)N[C@@H](CCN)C(=O)N[C@H]1CCNC(=O)[C@H]([C@@H](C)O)NC(=O)[C@H](CCN)NC(=O)[C@H](CCN)NC(=O)[C@H](CC(C)C)NC(=O)[C@@H](CC(C)C)NC(=O)[C@H](CCN)NC1=O)[C@@H](C)O (X2-[Dab]T[Dab][Dab][Dab][dL]L[Dab][Dab]T; lactam 4-C),6.46%
15,CC(C(=O)O)c1ccc(C2CCCCC2)c2ccccc12 (configuration not stated),-3.21%
16,CCN1CCCC1CNC(=O)c1cc(S(=O)(=O)CC)ccc1OC (configuration not stated),-1.25% and -14.5%
17,O=C(O)c1cc2ccccc2c(Cc2c(O)c(C(=O)O)cc3ccccc23)c1O,5.19%
18,O=C1C(c2[nH]c3ccc(S(=O)(=O)O)cc3c2O)=Nc2ccc(S(=O)(=O)O)cc21,-3.91% and -0.988% and -8.05%
